Data from PubChem BioAssay (EPA / NIEHS).
Results filed as inconclusive are left out. Activity calls are given as the source filed them. How the source made its calls, unless noted: active means hit-call score of the fitted dose curve at least 0.9, where 1 is the maximum; inactive means score below 0.9.

Columns and labels:
[1] = target: Paired box protein Pax-6 (Homo sapiens) (UniProt P26367); experiment: ATG_Pax6_CIS: Attagene CIS-FACTORIAL HepG2 Assay for human Paired Box 6 (PAX6) (AID 2282956); details: HepG2 CIS-FACTORIAL PAX6 reporter transcription, RNA readout; actives raise or lower the signal
How it was run: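 After twenty-four hours of chemical exposure, transfected HepG2 cells are harvested for RNA. Cis-promoter reporter transcripts are amplified, fluorescently labelled and sized by capillary electrophoresis, with gain and loss of signal scored against DMSO.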

[2] = ATG_PXRE_CIS: Attagene CIS-FACTORIAL HepG2 Assay for human Pregnane X Receptor Element (PXRE) (AID 2282957); details: HepG2 Attagene CIS-FACTORIAL PXRE reporter, mRNA; actives raise or lower the signal
How it was run: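 Multiplexed cis-reporter assay in transiently transfected human HepG2 cells; 24 h chemical exposure. Reporter transcripts quantified by RT-PCR with fluorescent labeling and capillary electrophoresis.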

[3] = ATG_PPRE_CIS: Attagene CIS-FACTORIAL HepG2 Assay for human Peroxisome Proliferator-activated Response Element (PPRE) (AID 2282958); details: HepG2 PPRE cis-element reporter, Attagene transcription factor profiling; actives raise or lower the signal
How it was run: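 Transcript-level reporter induction in transfected HepG2 cells after 24 h chemical exposure, quantified by fluorescence from RT-PCR products separated by capillary electrophoresis.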

[4] = ATG_RORE_CIS: Attagene CIS-FACTORIAL HepG2 Assay for human RAR-related Orphan Receptor Element (RORE) (AID 2282959); details: HepG2 Attagene cis-factorial RORE reporter, mRNA; actives raise or lower the signal
How it was run: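 Multiplexed reporter assay measuring mRNA induction from a cis promoter element in transiently transfected HepG2 cells after 24 h treatment. Detection via RT-PCR and capillary electrophoresis fluorescence; DMSO serves as baseline.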

[5] = target: Transcription factor Sp1 (Homo sapiens) (UniProt P08047); experiment: ATG_Sp1_CIS: Attagene CIS-FACTORIAL HepG2 Assay for human Specificity Protein 1 (Sp1) (AID 2282961); details: HepG2 Sp1 cis-reporter transcription, actives raise or lower the signal
How it was run: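 Measures mRNA induction of an Sp1-linked reporter in HepG2 cells 24 h post-dosing. Multiplexed reporters read by RT-PCR and capillary electrophoresis; DMSO serves as negative control and baseline.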

[6] = ATG_SREBP_CIS: Attagene CIS-FACTORIAL HepG2 Assay for human Sterol Regulatory Element Binding (SREBP) (AID 2282962); details: HepG2 Attagene cis-factorial SREBP reporter, mRNA; actives raise or lower the signal
How it was run: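 Twenty-four hours after chemical dosing of transfected HepG2 cultures, reporter RNA was converted to cDNA, amplified, end-labelled with 6-FAM and resolved by capillary electrophoresis. Responses were fitted relative to DMSO.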

[7] = target: Signal transducer and activator of transcription 3 (Homo sapiens) (UniProt P40763); experiment: ATG_STAT3_CIS: Attagene CIS-FACTORIAL HepG2 Assay for human Signal Transducer and Activator of Transcription 3 (STAT3) (AID 2282963); details: HepG2, Attagene cis-factorial STAT3 reporter transcription; actives raise or lower the signal
How it was run: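 After a 24 h compound incubation, total RNA from MRTU-transfected HepG2 cells was converted to cDNA and reporter sequences PCR-amplified, labelled and profiled by capillary electrophoresis. Gain and loss of signal were referenced to DMSO.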

[8] = ATG_TA_CIS: Attagene CIS-FACTORIAL HepG2 Assay for human TA Basal Promoter (AID 2282964); details: HepG2 Attagene CIS-factorial TA basal promoter reporter; actives raise or lower the signal
How it was run: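 HepG2 cells transiently transfected with multiple reporter units under cis promoter elements, reporting endogenous transcription factor activity; this endpoint tracks the TA basal promoter as background control. Reporter mRNA after 24 h dosing measured by RT-PCR/capillary electrophoresis; bidirectional fits versus DMSO.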

[9] = ATG_TCF_b_cat_CIS: Attagene CIS-FACTORIAL HepG2 Assay for human T-Cell-Factor with beta-catenin (TCF/b-cat) (AID 2282965); details: HepG2 TCF/beta-catenin cis-reporter transcription, actives raise or lower the signal
How it was run: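 Endogenous transcription factor activity is captured through cis-promoter reporter constructs transiently introduced into human HepG2 liver cells. Induced reporter mRNA is measured after 24 h and fitted bidirectionally relative to DMSO.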

[10] = ATG_TAL_CIS: Attagene CIS-FACTORIAL HepG2 Assay for human TAL Basal Promoter (AID 2282966); details: HepG2 Attagene cis-factorial TAL promoter reporter; actives raise or lower the signal;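 further: background control endpoint measuring basal TAL promoter reporter mRNA not a specific factor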
How it was run: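 Steps: transfect HepG2 with multiple reporter transcription units; dose 24 h; isolate RNA, reverse-transcribe, PCR-amplify, label with 6-FAM, digest with HpaI; resolve by capillary electrophoresis. Bidirectional fitting against DMSO baseline.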

[11] = ATG_VDRE_CIS: Attagene CIS-FACTORIAL HepG2 Assay for human Vitamin D Receptor Element (VDRE) (AID 2282968); details: HepG2 VDRE cis-reporter transcription, actives raise or lower the signal
How it was run: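 In transiently transfected HepG2 liver cells, gain or loss of reporter mRNA after 24 h exposure is scored relative to DMSO, using fluorescence detection by capillary electrophoresis of RT-PCR products.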

[12] = target: Estrogen receptor (Homo sapiens) (UniProt P03372); experiment: ATG_ERa_TRANS: Attagene TRANS-FACTORIAL HepG2 Assay for human Estrogen Receptor alpha (ERa) (AID 2282970; active means hit-call score of the fitted dose curve at least 0.9, where 1 is the maximum); details: HepG2 Attagene TRANS ERa GAL4 reporter, mRNA
How it was run: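 Multiplexed cell-based reporter format in HepG2: chimeric ERa-Gal4 protein drives GAL4-UAS reporter transcription. Fluorescent reporter mRNA quantified by capillary electrophoresis 24 hours after dosing; endpoint fitted as signal gain against DMSO.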

[13] = target: X-box-binding protein 1 (Homo sapiens) (UniProt P17861); experiment: ATG_Xbp1_CIS: Attagene CIS-FACTORIAL HepG2 Assay for human X-box Binding Protein 1 (XBP1) (AID 2282972); details: HepG2 XBP1 cis-element reporter, Attagene multiplex; actives raise or lower the signal
How it was run: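 After a 24-hour chemical exposure of HepG2 cells carrying cis-regulated reporters, reporter mRNA levels are assessed. Quantification uses RT-PCR, 6-FAM labelling and capillary electrophoresis. Gain- or loss-of-signal is fitted against DMSO.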

[14] = ATG_M_19_TRANS: Attagene TRANS-FACTORIAL HepG2 Assay for M19 Transcription Factor (Internal Marker) (AID 2282974; active means hit-call score of the fitted dose curve at least 0.9, where 1 is the maximum); details: HepG2 Attagene TRANS-FACTORIAL M19 internal marker reporter
How it was run: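 After transfection of HepG2 with GAL4-UAS-driven reporter constructs, cells are dosed for 24 h. Total RNA is reverse-transcribed, reporter sequences PCR-amplified and labelled, then HpaI-digested and sized by capillary electrophoresis.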

[15] = ATG_Sox_CIS: Attagene CIS-FACTORIAL HepG2 Assay for human SRY-box transcription factor (SOX) (AID 2282960); details: HepG2 Attagene cis-factorial SOX reporter, mRNA; actives raise or lower the signal
How it was run: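 Cells were transfected with reporter constructs under cis-regulatory promoters, then exposed to chemicals for 24 h. Reporter transcripts were quantified by fluorescence after RT-PCR and capillary electrophoresis; activity was fitted in both directions against DMSO.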

[16] = ATG_TGFb_CIS: Attagene CIS-FACTORIAL HepG2 Assay for human Transforming Growth Factor (TGF) (AID 2282967); details: HepG2 Attagene CIS TGFb reporter, mRNA transcription; actives raise or lower the signal
How it was run: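 HepG2 cells transiently transfected with cis-promoter-driven multiple reporter units measure endogenous TF activity; reporter mRNA quantified at 24 h by RT-PCR, FAM labeling, HpaI digestion and capillary electrophoresis. Bidirectional fit vs DMSO.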

[17] = target: Nuclear receptor subfamily 1 group I member 3 (Homo sapiens) (UniProt Q14994); experiment: ATG_CAR_TRANS: Attagene TRANS-FACTORIAL HepG2 Assay for human Constitutive Androstane Receptor (CAR) (AID 2282969; active means hit-call score of the fitted dose curve at least 0.9, where 1 is the maximum;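 further: activators raise reporter mRNA above DMSO so AC50 marks induction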); details: HepG2 Attagene TRANS-FACTORIAL CAR reporter
How it was run: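 Readout is reporter mRNA induction, quantified by fluorescent primer extension and capillary electrophoresis after RT-PCR. Cells were HepG2 transiently carrying chimeric NR-Gal4 constructs with GAL4-UAS reporters, treated for 24 h; activity scored upward from DMSO.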

[18] = target: Steroid hormone receptor ERR1 (Homo sapiens) (UniProt P11474); experiment: ATG_ERRa_TRANS: Attagene TRANS-FACTORIAL HepG2 Assay for human Estrogen-Related Receptor alpha (ERRa) (AID 2282971; active means hit-call score of the fitted dose curve at least 0.9, where 1 is the maximum); details: HepG2 Attagene TRANS reporter, ERRa transactivation
How it was run: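 Signal gain relative to DMSO for an ERRa-Gal4 chimeric receptor, read as reporter mRNA by RT-PCR/capillary electrophoresis. Human HepG2 liver cells, transient multiplex reporter transfection, 24 h chemical exposure.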

[19] = ATG_GAL4_TRANS: Attagene TRANS-FACTORIAL HepG2 Assay for GAL4 (Internal Marker) (AID 2282976; active means hit-call score of the fitted dose curve at least 0.9, where 1 is the maximum); details: HepG2 Attagene TRANS GAL4 internal marker reporter
How it was run: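 Liver HepG2 line bearing multiplexed GAL4-UAS reporter constructs; 24 h chemical treatment. Transcripts were quantified as fluorescent fragments on capillary electrophoresis after RT-PCR and HpaI cut, with activity fitted upward from DMSO.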

Measured: AC50

X-box-binding protein 1 (Homo sapiens), sequence (P17861 whole entry, looked up): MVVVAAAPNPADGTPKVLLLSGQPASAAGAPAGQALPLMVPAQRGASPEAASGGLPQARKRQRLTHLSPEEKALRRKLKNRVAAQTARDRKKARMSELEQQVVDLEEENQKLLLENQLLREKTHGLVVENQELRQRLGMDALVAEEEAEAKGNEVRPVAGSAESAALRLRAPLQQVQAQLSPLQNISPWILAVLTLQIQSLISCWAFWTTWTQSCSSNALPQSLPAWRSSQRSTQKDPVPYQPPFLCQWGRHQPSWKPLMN
Estrogen receptor (Homo sapiens), sequence (P03372 whole entry, looked up, the tested form may be a part): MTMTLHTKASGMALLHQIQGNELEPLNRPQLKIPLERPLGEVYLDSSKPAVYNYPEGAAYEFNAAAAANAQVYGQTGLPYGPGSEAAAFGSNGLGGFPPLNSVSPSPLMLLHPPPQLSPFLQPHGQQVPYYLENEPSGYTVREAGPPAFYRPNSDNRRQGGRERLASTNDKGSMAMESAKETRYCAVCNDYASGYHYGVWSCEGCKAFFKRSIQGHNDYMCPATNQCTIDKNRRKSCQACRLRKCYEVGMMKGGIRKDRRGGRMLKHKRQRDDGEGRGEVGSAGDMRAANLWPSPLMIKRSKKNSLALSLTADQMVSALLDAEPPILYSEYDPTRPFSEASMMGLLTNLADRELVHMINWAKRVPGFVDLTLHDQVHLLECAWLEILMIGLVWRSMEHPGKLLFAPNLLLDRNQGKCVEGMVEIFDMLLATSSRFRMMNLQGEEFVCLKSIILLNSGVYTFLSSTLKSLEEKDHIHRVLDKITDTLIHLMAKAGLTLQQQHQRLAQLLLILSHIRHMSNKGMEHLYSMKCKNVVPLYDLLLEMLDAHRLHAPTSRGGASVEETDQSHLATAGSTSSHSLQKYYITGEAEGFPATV
Paired box protein Pax-6 (Homo sapiens), sequence (P26367 whole entry, looked up): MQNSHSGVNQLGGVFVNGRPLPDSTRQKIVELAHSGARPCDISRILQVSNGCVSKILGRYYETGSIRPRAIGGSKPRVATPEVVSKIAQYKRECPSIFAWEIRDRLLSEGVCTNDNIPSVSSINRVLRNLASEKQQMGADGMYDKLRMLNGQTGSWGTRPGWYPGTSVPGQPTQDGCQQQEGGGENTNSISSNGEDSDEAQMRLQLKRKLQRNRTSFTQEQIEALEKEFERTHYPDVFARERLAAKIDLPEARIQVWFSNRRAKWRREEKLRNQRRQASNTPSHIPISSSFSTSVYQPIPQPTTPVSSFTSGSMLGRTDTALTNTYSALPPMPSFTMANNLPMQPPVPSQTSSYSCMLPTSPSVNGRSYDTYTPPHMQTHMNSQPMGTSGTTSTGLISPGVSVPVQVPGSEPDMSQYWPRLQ
Signal transducer and activator of transcription 3 (Homo sapiens), sequence (P40763 whole entry, looked up): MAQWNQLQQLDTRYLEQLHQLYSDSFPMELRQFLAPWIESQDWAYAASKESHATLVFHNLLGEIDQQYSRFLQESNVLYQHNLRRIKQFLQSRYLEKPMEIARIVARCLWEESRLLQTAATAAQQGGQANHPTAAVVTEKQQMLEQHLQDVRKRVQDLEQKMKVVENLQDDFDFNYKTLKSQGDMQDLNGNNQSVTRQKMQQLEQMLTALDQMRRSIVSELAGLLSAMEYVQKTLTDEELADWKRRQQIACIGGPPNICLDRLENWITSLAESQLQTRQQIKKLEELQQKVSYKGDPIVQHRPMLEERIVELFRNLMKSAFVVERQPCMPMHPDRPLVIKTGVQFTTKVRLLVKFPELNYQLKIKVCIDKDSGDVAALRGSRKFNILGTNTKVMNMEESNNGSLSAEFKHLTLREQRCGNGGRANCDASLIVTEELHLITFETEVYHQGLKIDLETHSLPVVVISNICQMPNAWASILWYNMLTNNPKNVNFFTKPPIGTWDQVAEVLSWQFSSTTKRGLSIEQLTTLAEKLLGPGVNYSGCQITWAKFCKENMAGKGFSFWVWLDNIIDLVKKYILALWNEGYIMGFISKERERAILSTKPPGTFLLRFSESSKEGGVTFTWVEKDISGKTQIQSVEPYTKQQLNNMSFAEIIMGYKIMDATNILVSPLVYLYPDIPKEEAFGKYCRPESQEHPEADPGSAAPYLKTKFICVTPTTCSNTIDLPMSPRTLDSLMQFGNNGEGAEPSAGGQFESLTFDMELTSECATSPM
Nuclear receptor subfamily 1 group I member 3 (Homo sapiens), sequence (Q14994 whole entry, looked up, the tested form may be a part): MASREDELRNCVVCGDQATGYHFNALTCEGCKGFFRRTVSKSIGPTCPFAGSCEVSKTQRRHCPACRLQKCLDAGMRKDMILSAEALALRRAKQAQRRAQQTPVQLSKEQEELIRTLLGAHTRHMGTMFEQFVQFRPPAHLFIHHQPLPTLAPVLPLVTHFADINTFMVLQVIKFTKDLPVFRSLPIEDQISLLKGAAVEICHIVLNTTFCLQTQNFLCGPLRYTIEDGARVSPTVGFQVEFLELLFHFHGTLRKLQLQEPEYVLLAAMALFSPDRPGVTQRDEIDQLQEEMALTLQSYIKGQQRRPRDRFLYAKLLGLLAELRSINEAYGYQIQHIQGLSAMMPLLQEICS
Transcription factor Sp1 (Homo sapiens), sequence (P08047 whole entry, looked up): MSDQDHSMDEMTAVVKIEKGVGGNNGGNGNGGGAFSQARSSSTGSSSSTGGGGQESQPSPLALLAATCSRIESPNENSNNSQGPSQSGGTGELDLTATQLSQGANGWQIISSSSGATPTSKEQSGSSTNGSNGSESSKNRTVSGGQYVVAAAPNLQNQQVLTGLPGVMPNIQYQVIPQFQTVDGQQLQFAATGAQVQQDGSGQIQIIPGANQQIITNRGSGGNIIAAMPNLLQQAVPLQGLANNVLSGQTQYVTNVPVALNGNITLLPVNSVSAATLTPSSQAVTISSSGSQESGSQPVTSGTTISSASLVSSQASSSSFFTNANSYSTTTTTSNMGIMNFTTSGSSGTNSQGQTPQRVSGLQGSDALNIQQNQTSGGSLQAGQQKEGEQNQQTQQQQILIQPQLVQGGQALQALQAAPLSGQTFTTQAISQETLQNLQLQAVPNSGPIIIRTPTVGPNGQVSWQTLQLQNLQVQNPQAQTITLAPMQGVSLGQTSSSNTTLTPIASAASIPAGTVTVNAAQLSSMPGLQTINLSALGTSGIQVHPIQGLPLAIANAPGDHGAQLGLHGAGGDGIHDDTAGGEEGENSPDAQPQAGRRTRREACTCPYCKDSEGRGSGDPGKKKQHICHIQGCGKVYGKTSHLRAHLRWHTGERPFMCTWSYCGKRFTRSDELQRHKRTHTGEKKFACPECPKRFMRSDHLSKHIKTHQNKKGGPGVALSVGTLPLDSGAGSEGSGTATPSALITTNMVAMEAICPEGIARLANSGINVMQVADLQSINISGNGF
Steroid hormone receptor ERR1 (Homo sapiens), sequence (P11474 whole entry, looked up, the tested form may be a part): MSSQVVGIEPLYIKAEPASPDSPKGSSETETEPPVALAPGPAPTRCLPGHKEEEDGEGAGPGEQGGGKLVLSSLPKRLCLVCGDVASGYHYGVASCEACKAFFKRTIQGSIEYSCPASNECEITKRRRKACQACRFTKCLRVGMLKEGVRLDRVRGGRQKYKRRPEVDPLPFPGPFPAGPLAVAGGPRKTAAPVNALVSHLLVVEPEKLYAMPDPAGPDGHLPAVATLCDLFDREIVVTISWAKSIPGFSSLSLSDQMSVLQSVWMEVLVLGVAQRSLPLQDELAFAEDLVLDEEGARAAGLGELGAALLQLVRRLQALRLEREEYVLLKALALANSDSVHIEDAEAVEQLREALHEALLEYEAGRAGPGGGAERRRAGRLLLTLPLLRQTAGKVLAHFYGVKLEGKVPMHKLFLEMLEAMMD

C=CC(C)(CCC=C(C)C)OC(=O)C(C)C (centres undefined)
active: [2] 8.57 µM | [12] 38 µM
not listed: [15] | [16] | [17] | [18] | [19]
inactive: all other assays above

C=C(C)[C@@H]1CCC2=CCC[C@@H](C)[C@]2(C)C1
active: [2] 1.52 µM | [12] 9.59 µM
not listed: [3] | [19]
inactive: all other assays above

C=C[C@](C)(O)CC[C@@H]1[C@@]2(C)CCCC(C)(C)[C@@H]2CC[C@@]1(C)O
active: [2] 0.357 µM
not listed: [4] | [14] | [17] | [18] | [19]
inactive: all other assays above

CC(=O)Oc1ccc(C)cc1
not listed: [4] | [9] | [11] | [12] | [17] | [18] | [19]
inactive: all other assays above

O=C(Nc1cccc(C(F)(F)F)c1)c1cc(Br)cc(Br)c1O
active: [1] 78.9 µM | [4] 2.29 µM | [5] 100 µM | [6] 21.5 µM | [8] 43.9 µM | [9] 128 µM | [10] 145 µM | [11] 2.18 µM | [13] 26.4 µM
inactive: [2] | [3] | [7] | [16] | [19]

CCN(Cc1cccc(S(=O)(=O)O)c1)c1ccc(C(=C2C=CC(=[N+](CC)Cc3cccc(S(=O)(=O)[O-])c3)C=C2)c2ccccc2)cc1
active: [2] 20.6 µM | [16] 37.4 µM
not listed: [4] | [5] | [8] | [9] | [14] | [18]
inactive: all other assays above

C=C(C)C(=O)OCCO
not listed: [3] | [18] | [19]
inactive: all other assays above

COC(=O)c1cc(Cl)ccc1[N+](=O)[O-]
active: [2] 76.1 µM
not listed: [4] | [8] | [15] | [18] | [19]
inactive: all other assays above

CC(C)c1ccc(C=O)cc1
not listed: [4] | [14] | [18] | [19]
inactive: all other assays above
